“And” between values parts separate entries of the source, which are not always exact repeats. Identical values can stand only once. Where a structure was tested more than once in an assay, its records may differ in their call. The source made the active and inactive calls. How the source made its calls: active means hit-call score of the fitted dose curve at least 0.9, where 1 is the maximum; inactive means score below 0.9.
How the values were obtained:
[1] = biological target: Transcriptional activator Myb (Homo sapiens) (UniProt P10242); assay: ATG_Myb_CIS: Attagene CIS-FACTORIAL HepG2 Assay for human Myeloblastosis (Myb) Proto-Oncogene Transcription Factor (AID 2282986); settings: HepG2 Attagene CIS-FACTORIAL Myb reporter transcription; actives raise or lower the signal
In short: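 Transiently transfected HepG2 cells, treated 24 h. Reporter mRNA quantified by RT-PCR/capillary electrophoresis; bidirectional fit relative to DMSO.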

[2] = biological target: Nuclear respiratory factor 1 (Homo sapiens) (UniProt Q16656); assay: ATG_NRF1_CIS: Attagene CIS-FACTORIAL HepG2 Assay for human Nuclear Respiratory Factor 1 (NRF1) Orphan Gene (AID 2282987); settings: HepG2 NRF1 cis-element reporter, Attagene multiplex; actives raise or lower the signal
In short: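 Cells (HepG2, transient MRTU transfection) are exposed to compound for 24 h, then RNA isolated and reporter mRNA amplified and fluorescently labelled. Fragments are separated by capillary electrophoresis; signal change is fitted bidirectionally relative to DMSO.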

[3] = ATG_NFI_CIS: Attagene CIS-FACTORIAL HepG2 Assay for human Nuclear Factor I (NFI) (AID 2282989); settings: HepG2 cis-regulatory reporter, NFI response element transcription; actives raise or lower the signal
In short: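 Read-out: reporter mRNA via RT-PCR plus capillary electrophoresis with fluorescence detection. Transiently transfected HepG2 (endogenous TF activity on cis promoters), 24 h compound exposure; gain or loss of signal fitted against DMSO.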

[4] = biological target: Myc proto-oncogene protein (Homo sapiens) (UniProt P01106); assay: ATG_Myc_CIS: Attagene CIS-FACTORIAL HepG2 Assay for human Myelocytomatosis (Myc) Proto-Oncogene Transcription Factor (AID 2282990); settings: HepG2, Attagene cis-reporter transcription factor activity; actives raise or lower the signal
In short: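 Transiently transfected HepG2 cells bearing cis-promoter reporter units for endogenous transcription factors; 24 h exposure. Reporter mRNA measured by RT-PCR, 6-FAM primer extension, HpaI cut and capillary electrophoresis; bidirectional fit relative to DMSO.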

[5] = ATG_NF_kB_CIS: Attagene CIS-FACTORIAL HepG2 Assay for human Nuclear Factor Kappa B (NF-kB) (AID 2282991); settings: HepG2 Attagene cis-factorial NF-kB reporter mRNA; actives raise or lower the signal
In short: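 Measures mRNA induction of an NF-kB-responsive cis-element reporter in HepG2 cells transfected with multiple reporter units, sampled 24 h post-dosing; quantified by fluorescence after RT-PCR and capillary electrophoresis, fitted for activation or inhibition against DMSO.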

[6] = ATG_NRF2_ARE_CIS: Attagene CIS-FACTORIAL HepG2 Assay for human Nuclear Factor Erythroid 2 Related Factor 2 (NFR2) response to Antioxidant Response Elements (ARE) (AID 2282992); settings: HepG2 Attagene ARE/NRF2 reporter, transcription factor activity; actives raise or lower the signal;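 on AC50: reporter mRNA level measured by RT-PCR and capillary electrophoresis fluorescence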
In short: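 Fluorescence intensity of reporter-specific cDNA fragments, separated by capillary electrophoresis, reflects mRNA induction in transfected HepG2 cells at 24 h. Activity is fitted bidirectionally, DMSO serving as baseline.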

[7] = ATG_Oct_MLP_CIS: Attagene CIS-FACTORIAL HepG2 Assay for human Octamer-Binding Transcription Factor (Oct) (AID 2282993); settings: HepG2 Attagene cis-factorial Oct reporter, mRNA; actives raise or lower the signal
In short: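 Read-out: reporter mRNA via RT-PCR plus capillary electrophoresis of 6-FAM-labelled fragments. Transiently transfected HepG2, 24 h exposure, endogenous TF activity on cis elements. Gain or loss of signal fitted relative to DMSO.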

[8] = biological target: Cellular tumor antigen p53 (Homo sapiens) (UniProt P04637); assay: ATG_p53_CIS: Attagene CIS-FACTORIAL HepG2 Assay for human p53 Transcription Factor (AID 2282994); settings: HepG2 p53 cis-element reporter, Attagene mRNA; actives raise or lower the signal
In short: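 Transiently transfected HepG2 (multiple cis reporter transcription units); exposure 24 h; reporter RNA via RT-PCR, 6-FAM extension, 2 h HpaI digest at 37 C, CE detection; DMSO baseline.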

[9] = BSK_3C_TissueFactor: BioMAP Diversity Plus: 3C Assay for Tissue Factor Biomarker Activity (AID 2282997); settings: BioMAP 3C HUVEC, tissue factor biomarker readout; actives raise or lower the signal
In short: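 Cells used were primary human umbilical vein endothelial cells. They were dosed with chemical, and after 24 h Tissue Factor was quantified by ELISA. Curves were fitted bidirectionally with DMSO as baseline.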

[10] = BSK_3C_uPAR: BioMAP Diversity Plus: 3C Assay for Urokinase-type plasminogen activator receptor (uPAR) Biomarker Activity (AID 2282998); settings: BioMAP 3C HUVEC, uPAR biomarker ELISA; actives raise or lower the signal
In short: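 HUVEC primary cells; 24 h post-dose; uPAR by ELISA; gain or loss of signal fitted bidirectionally vs DMSO baseline.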

Measured: AC50

Transcriptional activator Myb (Homo sapiens), sequence (P10242 whole entry, looked up): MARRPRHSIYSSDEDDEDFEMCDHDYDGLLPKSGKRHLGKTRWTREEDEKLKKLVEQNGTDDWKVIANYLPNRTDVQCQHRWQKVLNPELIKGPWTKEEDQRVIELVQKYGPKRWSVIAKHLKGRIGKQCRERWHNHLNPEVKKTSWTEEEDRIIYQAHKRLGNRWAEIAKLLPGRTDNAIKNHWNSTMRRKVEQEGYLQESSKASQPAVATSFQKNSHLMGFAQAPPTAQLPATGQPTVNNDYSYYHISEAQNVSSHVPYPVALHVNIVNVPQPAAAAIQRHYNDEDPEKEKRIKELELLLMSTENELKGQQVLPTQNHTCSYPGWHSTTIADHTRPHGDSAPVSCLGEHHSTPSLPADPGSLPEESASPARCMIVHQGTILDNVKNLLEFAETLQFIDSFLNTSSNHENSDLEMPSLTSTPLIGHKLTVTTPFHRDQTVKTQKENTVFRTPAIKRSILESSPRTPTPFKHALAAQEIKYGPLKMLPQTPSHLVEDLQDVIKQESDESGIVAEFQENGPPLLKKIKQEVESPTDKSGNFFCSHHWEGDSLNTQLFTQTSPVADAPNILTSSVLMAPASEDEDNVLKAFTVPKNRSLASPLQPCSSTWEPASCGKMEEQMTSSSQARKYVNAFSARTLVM
Nuclear respiratory factor 1 (Homo sapiens), sequence (Q16656 whole entry, looked up, the tested form may be a part): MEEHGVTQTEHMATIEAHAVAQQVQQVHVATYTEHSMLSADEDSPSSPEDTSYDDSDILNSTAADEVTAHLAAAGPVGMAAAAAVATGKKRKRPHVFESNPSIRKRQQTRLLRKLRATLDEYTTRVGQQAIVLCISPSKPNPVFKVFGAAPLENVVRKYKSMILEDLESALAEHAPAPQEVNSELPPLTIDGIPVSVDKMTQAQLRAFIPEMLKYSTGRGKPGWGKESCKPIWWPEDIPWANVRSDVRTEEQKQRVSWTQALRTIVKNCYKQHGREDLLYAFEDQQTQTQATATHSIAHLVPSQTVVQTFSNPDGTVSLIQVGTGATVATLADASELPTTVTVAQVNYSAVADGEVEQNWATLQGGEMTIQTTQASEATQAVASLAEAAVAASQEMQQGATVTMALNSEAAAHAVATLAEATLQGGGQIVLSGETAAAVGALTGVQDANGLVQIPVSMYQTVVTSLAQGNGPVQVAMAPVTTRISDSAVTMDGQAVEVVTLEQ
Myc proto-oncogene protein (Homo sapiens), sequence (P01106 whole entry, looked up): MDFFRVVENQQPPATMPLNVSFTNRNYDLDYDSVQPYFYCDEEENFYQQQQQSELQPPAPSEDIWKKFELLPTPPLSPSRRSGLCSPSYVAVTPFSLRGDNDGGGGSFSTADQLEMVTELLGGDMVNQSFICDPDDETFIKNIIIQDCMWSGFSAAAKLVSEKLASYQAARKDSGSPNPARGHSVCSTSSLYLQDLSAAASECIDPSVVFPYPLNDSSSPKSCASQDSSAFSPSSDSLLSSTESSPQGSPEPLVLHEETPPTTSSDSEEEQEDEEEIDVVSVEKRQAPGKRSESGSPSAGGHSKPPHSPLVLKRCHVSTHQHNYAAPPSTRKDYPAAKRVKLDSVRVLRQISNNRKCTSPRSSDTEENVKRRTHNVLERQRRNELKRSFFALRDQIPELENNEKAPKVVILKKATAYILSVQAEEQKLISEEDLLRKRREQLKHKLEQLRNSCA
Cellular tumor antigen p53 (Homo sapiens), sequence (P04637 whole entry, looked up): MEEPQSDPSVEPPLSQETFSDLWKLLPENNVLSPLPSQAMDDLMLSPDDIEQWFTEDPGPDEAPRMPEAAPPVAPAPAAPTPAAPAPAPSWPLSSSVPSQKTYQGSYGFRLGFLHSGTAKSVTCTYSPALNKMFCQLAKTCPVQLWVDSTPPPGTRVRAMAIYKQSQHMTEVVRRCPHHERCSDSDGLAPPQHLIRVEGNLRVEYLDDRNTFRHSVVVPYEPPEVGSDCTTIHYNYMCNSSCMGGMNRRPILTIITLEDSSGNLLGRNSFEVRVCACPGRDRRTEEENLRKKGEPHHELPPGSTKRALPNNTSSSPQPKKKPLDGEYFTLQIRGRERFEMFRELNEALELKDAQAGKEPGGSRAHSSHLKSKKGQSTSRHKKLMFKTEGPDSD

CCC(C)(c1ccc(O)cc1)c1ccc(O)cc1
active: [3] 53 µM | [5] 44.8 µM | [6] 20 µM and 15.3 µM and 9.27 µM | [7] 53 µM and 45.7 µM and 9.52 µM | [8] 53.6 µM and 33.4 µM and 45.8 µM | [10] 32.8 µM
inactive: [1] | [2] | [3] | [4] | [5] | [6] | [7] | [8] | [9]

COc1ccc(O)c(C(C)(C)C)c1
active: [6] 39 µM | [7] 143 µM
not listed: [5] | [8]
inactive: all other assays above

CC1=C2C[C@H]3[C@@H](CC=C4C[C@@H](O)CC[C@@]43C)[C@@H]2CC[C@]12O[C@@H]1C[C@H](C)CN[C@H]1[C@H]2C
not listed: [3] | [5]
inactive: all other assays above

CCCCCCCCCC[N+](C)(C)CCCCCCCCCC
active: [2] 100 µM | [4] 7.82 µM | [6] 3.63 µM | [7] 3.99 µM | [8] 100 µM | [9] 4.21 µM | [10] 2.43 µM
inactive: [1] | [5]

CO/C=C(/C(=O)OC)c1ccccc1COc1cccc(C(F)(F)F)n1
active: [6] 5.41 µM | [7] 11.5 µM | [9] 10.4 µM | [10] 36.9 µM
inactive: [1] | [2] | [4] | [5]

ClC1=C(Cl)[C@]2(Cl)[C@@H]3[C@H]4C[C@H]([C@@H]5O[C@H]45)[C@@H]3[C@@]1(Cl)C2(Cl)Cl
not listed: [3]
inactive: all other assays above

CCCCCCCCOC(=O)c1ccccc1C(=O)OCCCCCCCC
not listed: [3]
inactive: all other assays above

C=CC(=O)NCNC(=O)C=C
active: [5] 100 µM | [6] 61.1 µM
not listed: [3]
inactive: all other assays above

CCOCCOC(C)=O
not listed: [3] | [5]
inactive: all other assays above

CCCN(CCC)N=O
not listed: [3]
inactive: all other assays above

CC(C)C(=O)OCC(C)(C)C(OC(=O)C(C)C)C(C)C (configuration not stated)
not listed: [3]
inactive: all other assays above

CCNc1nc(NC(C)C)nc(SC)n1
not listed: [3] | [8]
inactive: all other assays above

O=C(O)C(F)(F)C(F)(F)C(F)(F)C(F)(F)C(F)(F)F
not listed: [3] | [5]
inactive: all other assays above

N#Cc1ccc(N(CC(N)=O)CC(F)(F)F)cc1C(F)(F)F
active: [6] 170 µM
not listed: [3] | [5]
inactive: all other assays above

Cc1ccccc1CO[C@@H]1C[C@@]2(C(C)C)CC[C@]1(C)O2
active: [6] 2.86 µM
not listed: [3] | [8]
inactive: all other assays above

O=C(O)C(F)(F)C(F)(F)C(F)(F)C(F)(F)C(F)(F)C(F)(F)C(F)(F)C(F)(F)C(F)(F)F
active: [6] 59.6 µM and 12.3 µM and 24.7 µM | [7] 45.5 µM and 50 µM | [9] 51.8 µM and 50.7 µM | [10] 46.2 µM and 51.4 µM
inactive: [1] | [2] | [4] | [5] | [7] | [9] | [10]

Cc1ccccc1O
not listed: [3] | [8]
inactive: all other assays above

From PubChem BioAssay (EPA / NIEHS)
